Reference: ChEMBL document CHEMBL4513216, “Probing the Open Global Health Chemical Diversity Library for Multistage-Active Starting Points for Next-Generation Antimalarials” (ACS Infect Dis, 2020)
Among all 69,000 compounds or so, about 8,600 (12%) showed an effect of 50% or more. This is one part of a sample in which strong results are shown more often than they occur.

System: Plasmodium berghei
Assay: Screen against P. berghei liver stage (PbLuc), transformed with Luciferase, at 10uM
Type: functional, HepG2
Settings: tested at 10 uM

| Compound | INHIBITION [%] |
| --- | --- |
| CC(C)Cc1ncc2c(n1)CN(C(=O)Cn1c(=O)oc3ccccc31)C2 | 54.5 |
| CC(C)NC(=O)CCNC(=O)c1cnc(Cc2ccc(F)cc2)s1 | 10.6 |
| O=C(NCC1CC1)C1CSCN1S(=O)(=O)c1ccccc1 (configuration not stated) | -35.9 |
| COCCN1CCc2ccc(=O)n(Cc3csc(C)n3)c2CC1 | -15.3 |
| CN(C)CC(=O)N1CC(c2nn(C)c3nccnc23)C1 | -0.902 |
| Cc1ccc(S(=O)(=O)N2C[C@H](C3CC3)[C@@H](N)C2)cc1F | 22.5 |
| Cc1cccc(C(=O)N2CCCN(Cc3cnn(C)c3)CC2)n1 | 31.8 |
| CN(C)CCN1C(=O)C[C@@H]2[C@@H]1CCN2S(=O)(=O)c1ccccc1 | -71.3 |
| CCc1nc2c(c(N3CCOCC3)n1)CCN(C(=O)c1ccon1)CC2 | 52.2 |
| c1ccc(Cn2cc3c(n2)C(CNCc2ccco2)OCC3)nc1 (configuration not stated) | -4.86 |
| Cc1c(C(=O)N2CCC(N3CCCCC3)CC2)n(C)c2ccc(Cl)cc12 | 69.3 |
| CC(C(=O)Nc1ccc(N2CCCC2)nc1)n1cncn1 (configuration not stated) | 56.1 |
| CN1CCCN(C(=O)c2ccn3ccnc3c2)CC1 | -60.7 |
| CC(=O)N1[C@H](CN(C)C)C[C@@H]2CN(C(=O)Cc3cccs3)CC[C@@H]21 | -61.5 |
| CC(C)N1CCc2c(C#N)c(NCc3ccco3)n3cnnc3c2C1 | 37.1 |
| CC(C)Cc1cc(NC(=O)c2ccncc2)n(C)n1 | 48.4 |
| CC(C)NC(=O)O[C@H]1COCCN(c2nc3ccccc3s2)C1 | -1.12 |
| Cc1cccc(S(=O)(=O)NC(=O)CN(C)Cc2ccccc2)c1 | 55.1 |
| COCCN(C)C[C@H]1C[C@@H](CO)CN(C(=O)c2ccn(C)c(=O)c2)C1 | 35.5 |
| COc1ccc(C(=O)NCC(c2cccn2C)N2CCN(C)CC2)cc1 (configuration not stated) | 6.83 |
| COc1ccccc1OC1(C(=O)O)CCN(c2ccccn2)CC1 | 40.5 |
| Cc1cnn(CC2CCCN2C(=O)c2cccc(-n3ccc(C)n3)c2)c1 (configuration not stated) | -17 |
| c1ccc(-c2cc(CN3CCC(c4ccn[nH]4)CC3)on2)cc1 | 73.5 |

| Compound | INHIBITION [%] |
| --- | --- |
| O=C(O)Cn1nc(C2CC2)c2c(-c3ccco3)ccnc21 | 22 |
| CN(Cc1cccnc1)C1CC2(CCN(Cc3cccnc3)CC2)C1 | 70.7 |
| CC(=O)N1C[C@H]2CCCN(S(=O)(=O)c3ccc(Cl)s3)[C@H]2C1 | 3.48 |
| Cc1noc(C)c1CCc1nc(C2CCOC2)no1 (configuration not stated) | -94.3 |
| CC(c1ncc(-c2ccccc2)o1)N1CCN(C(=O)N(C)C)CC1 (configuration not stated) | 48.2 |
| COCCCSc1ccc(NCc2scnc2C)cc1 | 95.4 |
| Cc1nncn1CCN1C(=O)CC2(CCCC2)CC1=O | -23.3 |
| O=S(=O)(c1cccc(Cl)c1)N1C[C@@H]2CCN[C@@H]2C1 | -14.7 |
| CNC(=O)CN1CCCC12CCN(C(=O)c1ccsc1)CC2 | -0.937 |
| CN(C)C(=O)CNC(=O)c1cc2c(s1)CCN2S(C)(=O)=O | 26.3 |
| CC(C)(C#N)c1ccccc1CN1CCC(N2CCCC2=O)CC1 | 57.7 |
| NC(=O)NC(=O)CCN1CCN(CC2CC2)c2ccccc21 | 62.4 |
| CCc1nc(CN2CCCN(CC(=O)N3CCOCC3)CC2)no1 | 13.8 |
| O=C(c1ccco1)N1CC2(CCNCC2)c2cc(Cl)ccc21 | 51.9 |
| CCN1CC(NC(=O)Nc2nc(C)n(C(C)C)n2)CC1=O (configuration not stated) | 64.4 |
| COc1ccccc1N1CCN(c2nc(N)nc3[nH]cnc23)CC1 | 20.6 |
| CC(NC(=O)NC1CCN(Cc2ccccc2)CC1)c1nncn1C (configuration not stated) | -12.3 |
| CSCC[C@H](N)C(=O)NCc1cc2n(n1)CCCN(C(=O)N(C)C)C2 | 3.19 |
| CC(=O)Nc1nc(CN2CCCC2Cn2cncn2)cs1 (configuration not stated) | 61.3 |
| CCn1c(CC2CCNCC2)nn(Cc2ccc(C(=O)NC)o2)c1=O | 44.8 |
| Cc1cc(C)n2cc(CN3CCC(N4CCN(C)C4=O)CC3)nc2n1 | 39.1 |
| c1ccc(C2CN(C3CC3)CC3(CCN(Cc4cscn4)CC3)C2)cc1 (configuration not stated) | 70.1 |
| COc1ccc(C2CCCN2c2cnccn2)c(OC)c1 (configuration not stated) | 31.6 |

| Compound | INHIBITION [%] |
| --- | --- |
| CCC1COC2(CCN(C(=O)c3ccco3)CC2)C1 (configuration not stated) | 22.9 |
| COc1ccc(OCCN(C)CCCn2cnc3c(N)ncnc32)cc1 | 10.6 |
| COCCCN(C)C1CCCN(Cc2noc(C3CC3)n2)C1 (configuration not stated) | 44.1 |
| CCc1nc(CCNC(=O)Nc2cc(C(N)=O)ccc2OC)cs1 | -10.8 |
| CC(=O)N1CCN(c2cncc(C3CCNCC3)n2)CC1 | 16.5 |
| CC1CN(CC(=O)NC(C2CC2)C2CC2)CCN1Cc1nccn1C (configuration not stated) | -43.05 |
| COCCCN(C)[C@@H]1c2ccccc2C2(CCNCC2)[C@H]1O | 11.05 |
| Cc1cc(C(=O)N2CCC(CCC(=O)NCCN(C)C)CC2)ccc1O | -21.9 |
| O=C(NCc1cnc2n1CCN(Cc1nccs1)C2)c1ccno1 | 23.1 |
| Cc1ccccc1S(=O)(=O)N(C)[C@@H]1CC[C@@H](n2ccnc2C)[C@@H]1O | 38.15 |
| N#Cc1ccc(CS(=O)(=O)NC(=O)c2ccc(C#N)cc2)cc1 | -6.52 |
| CN(C)c1nc(NCCCN2CCc3ccccc32)ncc1F | 55.1 |
| O=C(N1CCCO1)[C@@]12CCO[C@@H]1CCN(Cc1ccc(F)cc1)C2 | -47.8 |
| CC(C)(NC(=O)c1ccc(-c2ccccc2F)s1)C(N)=O | -29 |
| CCCN1CCCC2(CCN(Cc3cncn3C3CCCC3)C2)C1=O (configuration not stated) | 21.2 |
| O=C1NCCN(C(=O)CN2CCOC2=O)C1c1cccc(F)c1 (configuration not stated) | 32 |
| CCN1CCC2(COCc3cnc(-c4cccnc4)nc32)C1 (configuration not stated) | 28.4 |
| Cc1cc(C)n(CC2CN(Cc3nnc(C)o3)CCO2)n1 (configuration not stated) | 5.1 |
| CC(C)(CO)CNC(=O)c1cc(-c2cc[nH]n2)n2ccccc12 | 41.2 |
| OCCN1CCN(CCOCC(F)(F)F)CC1 | 28.3 |
| CC(C)(C)c1nc(CN(Cc2ccccc2F)C2CCCCC2)no1 | 35.3 |
| N[C@H]1CN(CCCOc2ccccc2)C[C@@H]1C1CC1 | 53.8 |
| O=C(c1ccoc1)N1CC[C@H]2[C@H]1CCN2CC1CC1 | -6.05 |

| Compound | INHIBITION [%] |
| --- | --- |
| CCn1ncnc1C(C)NC(=O)C1CCN(C(C)C)CC1 (configuration not stated) | -1.64 |
| COc1cc(N2C[C@@H]3COC[C@]3(COc3ncccc3F)C2)ncn1 | 73 |
| COc1ccccc1CN1CCCCC1c1n[nH]cc1-c1cc(C)no1 (configuration not stated) | 24.8 |
| COCCN1CCC(Cc2cncc(-c3ccc(C(=O)O)cc3)n2)CC1 | 31.6 |
| N#Cc1ncn(CCC(=O)Nc2cccc(Cl)c2)n1 | 39.5 |
| Cc1cc(CC(C)NC2CCSCC2)[nH]n1 (configuration not stated) | 22.7 |
| COC(=O)c1ccc(C(=O)N2CCC(c3nnc(C)s3)CC2)cc1 | 20.4 |
| COc1ccc(-n2cccn2)c(CN2CCC(O)(CO)CC2)c1 | 21.2 |
| Cc1nccn1-c1cccc(N2CCC(OCC3CCCCO3)CC2)n1 (configuration not stated) | 95.9 |
| Cc1cccc(N2CCCN=C2NC(=O)c2cccc(Cl)c2)c1 | -25.5 |
| CC(C)c1nc2c(n1C)CCN(CC(=O)Nc1nncs1)C2 | -12.2 |
| CC(C)n1cc(C(=O)N2CCN(c3cccc(C(F)(F)F)c3)CC2)cn1 | 62.8 |
| O=C([C@H]1C[C@@H]2CCN(c3cccc(F)c3)C[C@H]2O1)N1CCCC1 | 89.5 |
| Cc1nn(C)c(C)c1NC(=O)CN1CCOC(Cn2cccn2)C1 (configuration not stated) | 47.1 |
| CCN(C(=O)c1ccc2nnc(C3CCN(C)C3)n2c1)C(C)C (configuration not stated) | 27.6 |
| COc1cnc(C2(O)CCN(C(=O)c3ccncc3)CC2)c(OC)n1 | 37.5 |
| CN(C(=O)Cc1cccs1)C1CCN(c2ccccn2)CC1 | 54.4 |
| Cn1c(=O)c2cc(C(=O)NCc3ccncc3)ccc2n(C)c1=O | -4.82 |
| CC(C)Sc1ncccc1C(=O)NCc1ccoc1 | 42.9 |
| Cc1ccccc1NC(=O)c1cncc(C2CCNCC2)n1 | -20.6 |
| CN(CCc1ccccn1)C(=O)c1cn2c(n1)CNCC2 | 66.5 |
| CN1CCCC(CCC(=O)N2CCc3c(nc(CC4CC4)[nH]c3=O)C2)C1 (configuration not stated) | 49.3 |
| COc1cccc(CN(C)Cc2ccccc2C#N)c1OC | 4.48 |

| Compound | INHIBITION [%] |
| --- | --- |
| Cc1nn(CCO)c(C)c1CNCc1cccnc1N(C)C | 19.2 |
| COc1ccc(CN2CCC(CO)(Cc3ccc(Cl)cc3)CC2)c(O)c1 | 31.6 |
| Cc1cccc(CSc2nnc(C)n2CC(N)=O)c1 | 57.7 |
| COCc1noc(-c2ccc(N3CCCCC3COC)nc2)n1 (configuration not stated) | 48.5 |
| Cc1cc(NCc2cc3n(n2)CCCN(C(=O)C2CCC2)C3)ncn1 | -2.46 |
| Cc1ccccc1OCC(=O)N1CC[C@]2(C[C@@H](OCC3CC3)CO2)C1 | -0.813 |
| COc1ccnc(NC(Cc2ccccc2)C(=O)N(C)C)n1 (configuration not stated) | 8.7 |
| O=C(c1ccc(O)nc1)N1CCC(Nc2cccnn2)CC1 | 29.4 |
| CN1CCN(C[C@@H]2OC[C@H]3CN(CCc4ccccc4)CC[C@H]32)CC1 | -40 |
| N#Cc1ccnc(N2CCN(CC(O)c3ccccc3)CC2)c1 (configuration not stated) | -76.3 |
| Cc1ncn(-c2cc(N3CCN(S(C)(=O)=O)CC3)ncn2)c1C | 51.5 |
| c1cc(CN2CCCC(c3nnc(-c4cnccn4)o3)C2)ccn1 (configuration not stated) | 26.8 |
| c1ccc(-c2nccc(CNC3CCc4ncnn4C3)n2)cc1 (configuration not stated) | 36.1 |
| Cc1cc(N(C)C)nc(C2COCCN2Cc2cc(C)on2)n1 (configuration not stated) | 44.8 |
| CCN1CCC(CNCc2cc(OC)ccc2OC)C1 (configuration not stated) | 10.1 |
| O=C(Cc1n[nH]c(-c2cncc(Br)c2)n1)NCc1ccccn1 | 22.5 |
| CN(C)c1ccc(CNC(=O)NCCc2cn3ccccc3n2)cn1 | -10.6 |
| Cc1ccc(CN2C[C@H](C(=O)N3CCCCO3)[C@@H]3CCO[C@@H]3C2)o1 | -12.1 |
| O=C(c1ccncc1)N1CCN(Cc2cccnc2)c2ncccc2C1 | 7.53 |
| O=C(NC[C@@H]1C[C@@H]2CN(C(=O)CO)C[C@H]2O1)c1ccsc1 | 52.1 |
